DT40 TDP1 CPT: DT40-hTDP1 cell growth loss with CPT | chicken DT40 Tdp1-/-;hTDP1 cells + 20 nM CPT, ATP luminescence, 48 h | Potency, µM (highest dose often 46.2 µM), actives largely listed as inhibitors | actives 12% (n = 420,000); further: nearly all actives have a fitted effect of over 55% in size
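Cell growth measured by CellTiter-Glo luminescence after a minimum 48 h, 37 C compound exposure with 20 nM CPT in Tdp1-knockout DT40 cells stably expressing hTDP1, seeded 400/well; qHTS titration format.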
IL-1B inflam inh: inhibitors of inflammasome signaling (IL-1 beta secretion); AID 743279; THP-1 LPS/ATP IL-1B secretion, AlphaLISA, 16 h; hits give low values; actives 4.7% (n = 360,000); activity change, % at 57.5 µM; in the data active means activity change below about -50%; inconclusive means mostly about -30% to -49%
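Secreted IL-1B measured by AlphaLISA bead assay after 16 h compound exposure of THP-1 cells; compounds (final up to 57.5 uM) added 1 h before LPS (250 ng/mL) and ATP (1.25 mM) stimulation; lower signal means less secretion.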
TDP1 inh: inhibitors of human tyrosyl-DNA phosphodiesterase TDP1. Q9NUW8. recombinant TDP1, AlphaScreen DNA substrate cleavage. Potency, µM (titrated, usually from 130 µM), hits mostly inhibitors. actives 0.28% (n = 350,000); further: nearly all actives have a fitted effect of over 40% in size
Target sequence (Q9NUW8 whole entry, looked up): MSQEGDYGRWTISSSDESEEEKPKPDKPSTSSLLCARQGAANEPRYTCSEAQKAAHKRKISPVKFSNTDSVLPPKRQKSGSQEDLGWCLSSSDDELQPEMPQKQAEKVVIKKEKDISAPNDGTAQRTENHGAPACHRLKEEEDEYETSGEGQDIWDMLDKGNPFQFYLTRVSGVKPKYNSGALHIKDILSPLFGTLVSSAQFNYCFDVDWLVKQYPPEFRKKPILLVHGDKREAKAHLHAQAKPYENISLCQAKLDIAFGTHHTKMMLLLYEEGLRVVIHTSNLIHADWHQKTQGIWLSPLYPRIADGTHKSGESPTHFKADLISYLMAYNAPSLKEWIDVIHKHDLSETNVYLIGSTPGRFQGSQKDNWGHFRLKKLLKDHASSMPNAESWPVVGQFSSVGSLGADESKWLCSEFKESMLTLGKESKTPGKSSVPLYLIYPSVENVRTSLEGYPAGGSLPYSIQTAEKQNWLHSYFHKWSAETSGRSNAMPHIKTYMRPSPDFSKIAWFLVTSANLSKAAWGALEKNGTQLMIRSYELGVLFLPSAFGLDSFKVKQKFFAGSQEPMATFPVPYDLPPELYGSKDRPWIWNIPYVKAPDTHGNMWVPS
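AlphaScreen read-out: signal falls as enzyme removes the 3' tyrosine-FITC from a 5'-biotinylated DNA oligo (15 nM, 5 min, RT). Enzyme was E. coli-made recombinant Tdp1 at 1 nM, exposed to compound for 15 min beforehand; beads 10 ug/ml, 10 min.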
TGFb inhibitor: inhibitors of TGF-b signaling; actives 1.2% (n = 410,000); Potency, µM (highest dose often 46.1 µM), usual class: inhibitors; HepG2 CAGA-GFP TGF-b/SMAD3 reporter, GFP fluorescence, 18 h; TGF-beta stimulated, 500 pg/mL final; further: nearly all actives have a fitted effect of over 65% in size
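Read-out: total well GFP (ex488/em500-530) summed from mean per-cell fluorescence. Cells: HEPG2 CAGA-GFP, 1% FBS DMEM, 18 h at 37 degrees C with 500 pg/mL final TGF-beta. Unstimulated wells served as the full-inhibition control; stimulated DMSO wells = 0%.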
HepG2 tox: kills HepG2 cells in TGF-b inhibitor counter-screen; HepG2 CAGA-GFP viability, ATP luminescence, 18 h; Potency, µM (series often up to 46.1 µM), hits mostly cytotoxic; actives 0.76% (n = 410,000); AID 588856
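CellTiter-Glo luminescence gave cytotoxicity after 18 hours at 37 degrees C. The cells were HepG2 CAGA-GFP in 1% FBS DMEM, stimulated with 500 pg/mL TGF-beta after compound addition. %Activity was normalised to no-cell wells (complete cell-killing) and DMSO (no toxicity), and curves were fitted and classified.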
TDP1 cell noCPT: qHTS for Inhibitors of human tyrosyl-DNA phosphodiesterase 1 (TDP1): qHTS in cells in absence of CPT | actives 15% (n = 420,000) | Potency, µM (highest dose often 46.2 µM), most hits filed as inhibitors | DT40 Tdp1-/- hTDP1 cells, no CPT, ATP luminescence, 48 h; further: nearly all actives have a fitted effect of over 55% in size
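DT40 Tdp1-/-;hTDP1 cells, no CPT (DMSO vehicle only), 400 cells/well; compounds pin-transferred; ≥48 hr, 37 °C; CellTiter-Glo 30 min RT dark, luminescence read.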
Large screens that a line does not name were inactive. Sampled rows, rich in hits. Any-hit rate of the full collection: about 19%. Unless noted, the call rests on the fitted dose curve; in most records, active means well fitted curve in the direction sought with a large enough effect; inconclusive means small, poorly fitted or top-dose-only effect, or another doubt; inactive means no such curve, though single readings can be large; an effect the other way counts as inactive or inconclusive.

Fc1cccc(-n2cc(-c3ccccc3)c3c(=S)nc[nH]c32)c1	DT40 TDP1 CPT inconclusive, TDP1 cell noCPT 21µM
CC1CCN(C(=O)c2ccc(-c3ccccc3Cl)o2)CC1	IL-1B inflam inh -100, TDP1 cell noCPT inconclusive
COCCn1c(=O)c(-c2cc(F)cc(F)c2)nc2cnc(N3CCOCC3)nc21	none (no result: IL-1B inflam inh, TDP1 inh, TGFb inhibitor, HepG2 tox)
COc1ccc(Cl)cc1NC(=O)Cn1nnc2sc(-c3ccccc3)cc2c1=O	DT40 TDP1 CPT inconclusive, TDP1 cell noCPT inconclusive (no result: IL-1B inflam inh)
CCOc1ccc(CCNC(=O)Cn2nnc(-c3ccc(C(F)(F)F)cc3)n2)cc1OCC	TDP1 cell noCPT inconclusive (no result: IL-1B inflam inh)
Cc1ccc(C(=O)N2CCC3(CC2)Oc2ccc(Cl)cc2C(=O)C32CC(c3ccc(Cl)cc3)=NO2)s1 (stereo unspecified)	none
COC(=O)c1ccc(N2CCCCC2)c(NS(=O)(=O)c2ccc(C)cc2)c1	DT40 TDP1 CPT 16.4µM, TDP1 cell noCPT inconclusive
O=C(NCCCN1CCCC1=O)c1ccc(S(=O)(=O)Nc2cccc(C(F)(F)F)c2)cc1	DT40 TDP1 CPT inconclusive, TDP1 cell noCPT 21µM
CCOC(=O)N1CCN(C(=O)c2cn(CC(C)C)c(=O)c3c2c2ccccc2n3C)CC1	DT40 TDP1 CPT inconclusive, TDP1 cell noCPT inconclusive
CCCNC(=O)CN1CCN(c2cc3ccccc3c(Cl)n2)CC1	DT40 TDP1 CPT inconclusive, TDP1 cell noCPT 16µM
COc1ccc(NC(=O)c2c(NCc3ccc(C)o3)sc3c2CCC(C)C3)cc1 (stereo unspecified)	DT40 TDP1 CPT 23µM, TGFb inhibitor inconclusive, TDP1 cell noCPT 9.2µM (no result: IL-1B inflam inh)
O=C1C2=C(S[C@@H]3O[C@H](CO)[C@@H](O)[C@H](O)[C@H]3O2)C(=O)c2ccccc21	DT40 TDP1 CPT 0.65µM, TDP1 cell noCPT 0.65µM (no result: IL-1B inflam inh, TGFb inhibitor, HepG2 tox)
O=C(NNC(=O)c1cccs1)c1ccc(Cl)nc1	TDP1 inh 89µM
Cn1ccnc1SCC(=O)c1c[nH]c2ccccc12	none
Cc1ccsc1CN(C(=O)c1ccc(Br)cc1)C1CCS(=O)(=O)C1 (stereo unspecified)	none (no result: IL-1B inflam inh, TGFb inhibitor)
COc1ccc(N2c3ccccc3CN(Cc3ccccc3)[C@@H](C)[C@H]2Cc2cccnc2)cc1	DT40 TDP1 CPT inconclusive, TGFb inhibitor inconclusive, TDP1 cell noCPT 20.6µM (no result: TDP1 inh)
CCCn1c(NC(=S)Nc2ccccc2)nc2ccccc21	DT40 TDP1 CPT inconclusive, TGFb inhibitor inconclusive, TDP1 cell noCPT inconclusive
COc1ccc2nc(NC(=O)CSCc3c(C)noc3C)sc2c1	DT40 TDP1 CPT inconclusive, TDP1 cell noCPT inconclusive (no result: TDP1 inh)
COc1ccc(CN2CC[C@H]3C=CCc4cccc(c43)C2)cc1	DT40 TDP1 CPT inconclusive, TDP1 cell noCPT inconclusive
CC1CCCCC1NC(=O)CN1C(=O)NC(C)(c2cc(F)ccc2F)C1=O (stereo unspecified)	none
COc1ccc(C(CNC(=O)c2oc3ccccc3c2C)N2CCCC2)cc1 (stereo unspecified)	DT40 TDP1 CPT 21µM, TDP1 cell noCPT inconclusive
O=C(NCC(c1ccco1)N1CCCC1)c1cc2ccccc2s1 (stereo unspecified)	none
O=C(CCl)Nc1cccc(S(=O)(=O)NC2=NCCC2)c1	DT40 TDP1 CPT 8.2µM, IL-1B inflam inh -99, TGFb inhibitor 11µM, HepG2 tox 14µM, TDP1 cell noCPT 6.5µM
CCCN1C(=O)C(O)(c2c(C)[nH]c3ccccc23)c2ccccc21 (stereo unspecified)	DT40 TDP1 CPT 5.2µM, TDP1 cell noCPT 5.2µM (no result: TDP1 inh)
COc1ccc(N2C(=O)C(CN3CCCCC3)C2c2ccccc2)cc1 (stereo unspecified)	DT40 TDP1 CPT inconclusive, TDP1 cell noCPT 13µM
CCC(C)(C)n1nnnc1C(c1cc2cc(OC)c(OC)cc2[nH]c1=O)N1CCc2ccccc21 (stereo unspecified)	DT40 TDP1 CPT 20µM, TGFb inhibitor inconclusive, TDP1 cell noCPT inconclusive
Cc1ccc(-c2nc3ccccc3[nH]2)cc1NC(=O)c1ccco1	TDP1 cell noCPT inconclusive
CCN(CC(=O)Nc1ccc(NC(C)=O)cc1)CC(=O)Nc1cc(C)on1	none (no result: TDP1 inh)
COCCCNc1ncnc2sc(C(=O)N3CCOCC3)c(C)c12	none (no result: IL-1B inflam inh, TDP1 inh, TGFb inhibitor, HepG2 tox)
CC(C)c1ccc(NC(=O)Cn2c(=O)n(Cc3nc(-c4ccccc4)no3)c(=O)c3cc4c(cc32)OCO4)cc1	DT40 TDP1 CPT inconclusive, TDP1 cell noCPT inconclusive (no result: IL-1B inflam inh)

Source: PubChem
